Test results reported in the supplement of paper PMC12636033.
± gives the standard deviation of the averaged measurements. Whole data set: some 33,000 sequences, median “E-score (rank enrichment, -0.5 to 0.5)” near -0.0075, cut for the highest 2% near 0.23. For the sample, the highest values were picked, then their nearest neighbours and some sequences at random.

What follows are sequences tested on WT Max(13-93) synthetic (M65Nle) (assay: PBM 8-mer E-score (E-score (rank enrichment, -0.5 to 0.5)); higher = stronger preferential binding).
Procedure: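 Protein binding microarray (universal PBM chip covering all 10-mers in fixed probe flanks) with chemically synthesized human Max(13-93) bHLH-LZ analogs (not full-length Max) bearing noncanonical residues (hArg, Tha, Aib, Nle at 65) and aromatic Cys staples. Read-out per 8-mer (and its reverse complement): E-score (rank-based enrichment, -0.5 to 0.5) and Z-score of median probe intensity.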

Sequence	PBM 8-mer E-score
GTACCAAA	0.104 ± 0.08
GTATTGAA	0.119 ± 0.057
AGCATGGG	0.128 ± 0.096
AGTAGCTA	0.178 ± 0.057
AAACGTGG	0.206 ± 0.021
ATCACGTC	0.167 ± 0.0029
AATGTATC	0.168 ± 0.036
CTATGTCA	0.0959 ± 0.026
AAATCACA	0.163 ± 0.043
ATACAAAT	0.249 ± 0.035
CTATTTTA	0.0787 ± 0.12
GGCAGACC	-0.189 ± 0.022
AGTCAGTA	0.0494 ± 0.052
CCCGGGCA	-0.273 ± 0.045
AACAACAC	0.248 ± 0.025
ACCATACA	0.0446 ± 0.2
ACCTGGGC	-0.318 ± 0.086
AATGAACG	0.163 ± 0.04
TATGTCAA	0.287 ± 0.054
CTTAATGC	0.162 ± 0.095
ATATTGAA	0.114 ± 0.03
CAAAATAC	0.189 ± 0.047
ATAAAGCA	0.264 ± 0.046
GTGGGATA	0.163 ± 0.018
AGAGAGCG	-0.102 ± 0.039

Sequence	PBM 8-mer E-score
AACAATTC	0.146 ± 0.012
CTGCCGGA	-0.102 ± 0.082
GATGACAA	0.147 ± 0.014
AATGTGAA	0.181 ± 0.089
CAAATAGC	0.0495 ± 0.0037
GCGTTTAA	0.0231 ± 0.056
AACGCATC	0.0593 ± 0.014
CCTCCCAA	0.0602 ± 0.2
AAGGTGAC	-0.1212 ± 0.00044
CAATGTGA	0.179 ± 0.0028
CACAGGTA	0.11 ± 0.061
AACAGTGG	-0.0694 ± 0.089
ACGTTTTG	0.101 ± 0.09
CTGAGATA	-0.222 ± 0.091
CACGCGGG	0.224 ± 0.044
CAGTATCG	-0.0719 ± 0.0012
CTTCACCC	0.151 ± 0.046
CGCAATGC	-0.0961 ± 0.12
AGGGGAAT	0.0772 ± 0.04
AACGATCC	-0.124 ± 0.023
ACACGCTG	0.0854 ± 0.074
CCCTCCCC	0.171 ± 0.15
CTGCCAAG	-0.0342 ± 0.067
TATAAATA	0.208 ± 0.025
AATGCGCC	-0.0607 ± 0.1

Sequence	PBM 8-mer E-score
AAAAGTAA	0.157 ± 0.0098
CTAAACCC	0.00702 ± 0.049
AACATGTC	0.12 ± 0.037
AGATGGAC	-0.09113 ± 0.00061
ACACACAA	0.0899 ± 0.06
AGACATCT	0.0328 ± 0.02
CCCATGCG	0.187 ± 0.058
CTATACAG	0.0775 ± 0.017
ATGTTATC	0.0836 ± 0.016
AAACACGC	0.24 ± 0.054
TGTAAACA	0.237 ± 0.079
CGTGGCAC	0.251 ± 0.063
GGCTGGCA	-0.311 ± 0.1
GCAATCAC	0.0355 ± 0.036
GAACGTGA	-0.00116 ± 0.019
CCGTTAGC	-0.112 ± 0.12
ATGCAGTG	0.0344 ± 0.068
TCATGCGA	0.034 ± 0.055
AACACCGG	-0.157 ± 0.029
CATGCTGG	0.314 ± 0.04
ACGTGTCC	0.243 ± 0.037
ATCGTGAC	-0.123 ± 0.014
CATGTGAG	0.226 ± 0.08
ACCTCAAT	-0.0496 ± 0.16
ATAATACA	0.265 ± 0.036

Sequence	PBM 8-mer E-score
CGGGCTCA	-0.237 ± 0.039
ACTACAAG	-0.03 ± 0.032
ACATGGCC	0.232 ± 0.14
CATGTATC	0.185 ± 0.028
CGCAGCCA	-0.117 ± 0.093
GCAAGCAA	-0.0138 ± 0.026
GCACGTGC	0.489 ± 0.0044
CAGCATGC	0.237 ± 0.04
TCGGTAGA	-0.128 ± 0.0077
GTCCTAAC	-0.0552 ± 0.13
ACATCATG	-0.0233 ± 0.006
CCGAATCG	-0.0138 ± 0.033
AGGATCTG	-0.1 ± 0.11
GGAGTGCC	-0.11 ± 0.012
CTATGGTC	-0.0873 ± 0.11
ACGACCAA	-0.0717 ± 0.22
AGACAGCG	-0.103 ± 0.063
AATTAATT	0.262 ± 0.088
ATATAACC	0.0791 ± 0.029
ACTGTGCA	-0.0882 ± 0.057
AAGTACAC	0.235 ± 0.075
GATACCAC	0.0906 ± 0.0058
CGTGTAAG	0.113 ± 0.075
AGCATGTA	0.238 ± 0.019
GATAATCC	-0.0355 ± 0.034

Sequence	PBM 8-mer E-score
ACGCACGT	0.314 ± 0.041
GACCTTAC	-0.127 ± 0.056
AATTAATC	0.0672 ± 0.11
CCCGCGCC	-0.134 ± 0.14
AGCACGTC	-0.118 ± 0.093
TCACGTGA	0.444 ± 0.018
AAACACGT	0.329 ± 0.093
ACATGCGC	0.0958 ± 0.095
ATGGTCTA	-0.0528 ± 0.067
GTATCGAA	-0.0312 ± 0.052
CCATGACC	-0.0452 ± 0.14
GGTGGTAA	0.11 ± 0.1
CAATATGA	0.183 ± 0.027
ATACCAAA	0.124 ± 0.029
AATTGGCA	0.139 ± 0.04
AGTGGAGG	0.0658 ± 0.0029
CGTGCACG	0.293 ± 0.049
AGATGGCC	-0.092 ± 0.12
GGACGCGA	-0.0617 ± 0.22
ATCAGGTG	0.0403 ± 0.029
CTGATGTA	0.0268 ± 0.064
CTTGCAGC	-0.155 ± 0.06
GAAAACAC	0.0469 ± 0.11
AAGATATA	0.253 ± 0.046
TCGGGAGA	-0.0551 ± 0.06

Sequence	PBM 8-mer E-score
ACAATGAC	0.0383 ± 0.055
CGTGGCTA	0.193 ± 0.013
ACCACGGA	-0.207 ± 0.0078
ATATTAAT	0.274 ± 0.059
CATGACAC	0.29 ± 0.036
AAATGCAT	0.229 ± 0.035
AAAATATC	0.098 ± 0.12
GTGATAAA	0.143 ± 0.05
ACGTATTA	0.165 ± 0.11
AATCCGAT	-0.0748 ± 0.11
TAAAAACA	0.25 ± 0.0036
AAAGCAAT	0.0889 ± 0.03
ATATTCTC	0.189 ± 0.055
AAATGCGT	0.0113 ± 0.099
GGCTGCCC	-0.212 ± 0.043
ACGAAAAA	0.221 ± 0.056
AGCTCTCA	-0.0708 ± 0.13
GTGACACA	0.0907 ± 0.1
GAGATACA	0.0679 ± 0.025
ATGGACAA	0.0228 ± 0.022
ACCATGTC	0.0659 ± 0.016
GACGTGCA	0.132 ± 0.021
AATGTTGA	-0.0484 ± 0.091
AGAGGACA	-0.0937 ± 0.095
CCGAAACC	-0.199 ± 0.026

Sequence	PBM 8-mer E-score
CCACATGA	0.24 ± 0.057
AGCATGCA	0.335 ± 0.016
CAGCGCCA	-0.237 ± 0.0045
TACGTAAA	0.233 ± 0.068
CTTCTCCC	0.0392 ± 0.039
ATAAATAC	0.295 ± 0.022
GGACTGCA	-0.017 ± 0.043
CTGAACGC	-0.243 ± 0.0048
ACCACGCC	0.0629 ± 0.16
GCTTCCCA	-0.0247 ± 0.11
CCACGTGC	0.488 ± 0.0054
GTTTAAAC	0.254 ± 0.0084
ACATAACA	0.215 ± 0.0054
ATTAATAA	0.195 ± 0.023
AACCATTG	0.0448 ± 0.0034
AATGACAA	0.296 ± 0.089
CATATAGA	0.166 ± 0.049
AACATGGG	0.231 ± 0.047
CATGCAAG	0.0946 ± 0.011
AAACCCTG	0.124 ± 0.14
CATTTTCA	0.063 ± 0.11
AGCCGCTA	-0.263 ± 0.022
